Hit rate of the full screen: of about 39,000 compounds, about 3,300 (8.5%) were called active. Shown is part of a subset that was picked to be rich in actives.
Test system: HepG2
Assay: cytotoxicity call (relative viability < 0.9)
Details: 10 µM

Row | Compound | cytotoxicity call
1 | C[C@@H]1CN([C@@H](C)CO)C(=O)Cc2cc(NC(=O)Nc3cccc4ccccc34)ccc2O[C@H]1CN(C)Cc1ccc(Oc2ccccc2)cc1 | inactive
2 | CCC(=O)O[C@H]1[C@H](O[C@@H]2[C@@H](C)[C@H](O[C@H]3C[C@@](C)(OC)[C@@H](O)[C@H](C)O3)[C@@H](C)C(=O)O[C@H](CC)[C@@](C)(O)[C@H](O)[C@@H](C)C(=O)[C@H](C)C[C@@]2(C)O)O[C@H](C)C[C@@H]1N(C)C | inactive
3 | COc1ccc(CN(C)C[C@H]2OCCCC[C@@H](C)Oc3ccc(NC(=O)Nc4ccc5c(c4)OCO5)cc3C(=O)N([C@H](C)CO)C[C@@H]2C)cc1 | inactive
4 | C[C@@H]1CN([C@H](C)CO)C(=O)c2cccc(NC(=O)c3ccncc3)c2O[C@@H]1CN(C)S(=O)(=O)c1ccccc1 | inactive
5 | C[C@@H]1CN([C@@H](C)CO)C(=O)Cc2cc(NC(=O)Cn3cnnn3)ccc2O[C@@H]1CN(C)S(=O)(=O)c1cn(C)cn1 | inactive
6 | C[C@@H]1CCCCO[C@H](CN(C)Cc2ccc3c(c2)OCO3)[C@@H](C)CN([C@@H](C)CO)C(=O)c2cc(NC(=O)Nc3ccc(C(F)(F)F)cc3)ccc2O1 | active
7 | C[C@H](CO)N1C[C@H](C)[C@@H](CN(C)C(=O)NC2CCCCC2)OCc2ccccc2-c2c(n(C)c3ccccc23)C1=O | inactive
8 | C[C@H](CO)N1C[C@H](C)[C@H](CN(C)C)Oc2cc(C#CCN(C)C)ccc2S1(=O)=O | inactive
9 | COC1=C2C[C@@H](C)C[C@H](OC)[C@H](O)[C@@H](C)/C=C(\C)[C@H](OC(N)=O)[C@@H](OC)/C=C\C=C(/C)C(=O)NC(=CC1=O)C2=O | active
10 | CN1CCN(C(=O)C[C@@H]2CC[C@H]3[C@@H](COC[C@@H](O)CN3C(=O)C3CC3)O2)CC1 | inactive
11 | C[C@@H]1CN([C@@H](C)CO)C(=O)c2cc(NS(=O)(=O)c3ccc(F)cc3)ccc2O[C@@H](C)CCCCO[C@H]1CN(C)C(=O)C1CCCCC1 | inactive
12 | O=S(=O)(NCC[C@@H]1CC[C@@H](NS(=O)(=O)c2ccccc2Cl)[C@H](CO)O1)c1ccc(F)cc1 | inactive
13 | COc1cccc(-c2ccc3c(c2)O[C@H](CN(C)Cc2cncnc2)[C@@H](C)CN([C@H](C)CO)S3(=O)=O)c1 | inactive
14 | O=C(N[C@@H](c1ccccc1)c1ccc2ccccc2n1)C1CCN(Cc2ccc(Oc3ccccc3)cc2)CC1 | inactive
15 | CO[C@@H](CN(C)C(=O)Nc1ccc(C(F)(F)F)cc1)[C@H](C)CN(Cc1ccccc1Cl)[C@H](C)CO | inactive
16 | C[C@@H]1CN([C@H](C)CO)S(=O)(=O)c2ccc(C#Cc3ccncc3)cc2O[C@H]1CN(C)C(=O)C1CCCCC1 | active
17 | Cc1noc(C)c1S(=O)(=O)Nc1ccc2c(c1)C(=O)N([C@H](C)CO)C[C@@H](C)[C@@H](CN(C)Cc1ccccc1)OCCCC[C@@H](C)O2 | inactive

Row | Compound | cytotoxicity call
18 | O=C(Nc1ccccc1)c1ccccc1O | active
19 | COc1ccc(-c2c(O)c3c(OC)c4c(cc3oc2=O)OC(C)(C)C=C4)cc1 | inactive
20 | CO[C@H]1CN(C)C(=O)c2ccc(NC(=O)NC(C)C)cc2OC[C@@H](C)N(Cc2ccc(-c3ccccn3)cc2)C[C@@H]1C | inactive
21 | O=C(O)c1cccnc1 | inactive
22 | Cc1noc(C)c1NC(=O)Nc1cccc2c1O[C@H](CN(C)S(C)(=O)=O)[C@H](C)CN([C@@H](C)CO)C2=O | inactive
23 | C[C@@H]1CN([C@H](C)CO)C(=O)Cc2cc(NC(=O)Nc3ccc(F)cc3)ccc2O[C@@H]1CN(C)Cc1ccc(Oc2ccccc2)cc1 | active
24 | C[C@H]1CN([C@@H](C)CO)C(=O)c2cc(NS(=O)(=O)c3cn(C)cn3)ccc2O[C@@H]1CN(C)S(=O)(=O)c1ccc(F)cc1 | inactive
25 | C[C@@H]1CN([C@H](C)CO)C(=O)c2cccc(NS(=O)(=O)c3ccc(Cl)cc3)c2O[C@H]1CN(C)Cc1ccc(-c2ccccc2)cc1 | inactive
26 | c1ccc(Nc2nc(-c3ccccc3)nc3ccccc23)cc1 | inactive
27 | COc1cccc(NC(=O)N(C)C[C@@H]2Oc3cc(Br)ccc3S(=O)(=O)N([C@@H](C)CO)C[C@H]2C)c1 | inactive
28 | NCC[C@@H]1CC[C@@H](NC(=O)C2CC2)[C@H](CO)O1 | inactive
29 | C[C@H](CO)N1C[C@H](C)[C@H](CN(C)C(=O)Nc2ccc(C(F)(F)F)cc2)Oc2ccc(NC(=O)Nc3ccccc3)cc2CC1=O | inactive
30 | C[C@@H]1CCCCO[C@@H](CN(C)S(=O)(=O)c2ccc(F)cc2)[C@@H](C)CN([C@@H](C)CO)C(=O)c2cc(NC(=O)Nc3ccc(C(F)(F)F)cc3)ccc2O1 | active
31 | C[C@@H]1CN([C@@H](C)CO)C(=O)c2cc(NC(=O)c3ccccc3)ccc2O[C@@H](C)CCCCO[C@@H]1CN(C)CC1CCCCC1 | inactive
32 | Cc1nc(CSCc2ccc(Cl)cc2Cl)cs1 | inactive
33 | COc1ccc(COC[C@]23N=C4SCCCN4[C@H](c4ccccc4O2)[C@H]3CO[Si](C)(C)C(C)(C)C)cc1 | active

Reference: the antibiotic and cytotoxicity screens of Wong et al. (2023)
